Reference: PubChem BioAssay AID1159580 (chemical genetic matrix, 2015)
The whole screen tested about 5,500 compounds, of which about 2,000 (36%) were called active. Not shown: some 18% with an inconclusive outcome. No stated cut-off is given here; in the data, active means normalized growth mostly below about 0.91 (no sharp cut-off); inconclusive means no clear call, values can overlap the other calls; inactive means mostly above about 0.92. This is one part of the list.

Experiment: chemical genetic growth profiling, strain panel (AID 1159580);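 further: tested at 20 µM; growth read once vehicle control cultures reached saturation at 30 °C; 1 = growth at the plate median or of vehicle wells; lower values mean less growth of the strain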
Settings: S. cerevisiae deletion strains, growth OD
[1] = locus YAR019C, strain CDC15, active compounds read low
[2] = locus YBL105C, strain PKC1, active compounds read low
[3] = locus YBR135W, strain CKS1, active compounds read low
[4] = locus YBR136W, strain MEC1, active compounds read low
[5] = locus YBR160W, strain CDC28, active compounds read low
[6] = locus YDL017W, strain CDC7, active compounds read low
[7] = locus YDL028C, strain MPS1, active compounds read low
[8] = locus YDL101C, strain DUN1, active compounds read low
[9] = locus YDL108W, strain KIN28, active compounds read low
[10] = locus YDL132W, strain cdc53, active compounds read low
[11] = locus YDL214C, strain PRR2, active compounds read low
[12] = locus YDR052C, strain DBF4, active compounds read low
[13] = locus YDR054C, strain cdc34, active compounds read low
[14] = locus YDR226W, strain ADK1, active compounds read low
[15] = locus YDR477W, strain SNF1, active compounds read low
[16] = locus YER123W, strain YCK3, active compounds read low
[17] = locus YER133W, strain GLC7, active compounds read low
[18] = locus YFL009W, strain cdc4, active compounds read low
[19] = locus YFL029C, strain CAK1, active compounds read low
[20] = locus YFR003C, strain YPI1, active compounds read low
[21] = locus YFR019W, strain FAB1, active compounds read low
[22] = locus YFR028C, strain CDC14, active compounds read low
[23] = locus YGR040W, strain KSS1, active compounds read low
[24] = locus YGR052W, strain FMP48, active compounds read low
[25] = locus YGR092W, strain DBF2, active compounds read low
[26] = locus YHR030C, strain SLT2, active compounds read low
[27] = locus YHR079C, strain IRE1, active compounds read low
[28] = locus YHR082C, strain KSP1, active compounds read low
[29] = locus YHR205W, strain SCH9, active compounds read low
[30] = locus YIL147C, strain SLN1, active compounds read low
[31] = locus YJL095W, strain BCK1, active compounds read low
[32] = locus YJL128C, strain PBS2, active compounds read low
[33] = locus YJL157C, strain FAR1, active compounds read low
[34] = locus YJR016C, strain ILV3, active compounds read low
[35] = locus YJR066W, strain TOR1 (second series), active compounds read low
[36] = locus YJR066W, strain TOR1, active compounds read low
[37] = locus YKL048C, strain ELM1, active compounds read low
[38] = locus YKL067W, strain YNK1, active compounds read low
[39] = locus YKL101W, strain HSL1, active compounds read low
[40] = locus YKL193C, strain SDS22, active compounds read low
[41] = locus YKL203C, strain TOR2, active compounds read low
[42] = locus YLR113W, strain HOG1, active compounds read low
[43] = locus YLR133W, strain CKI1, active compounds read low
[44] = locus YLR403W, strain SFP1, active compounds read low
[45] = locus YML070W, strain DAK1, active compounds read low
[46] = locus YMR001C, strain CDC5, active compounds read low
[47] = locus YMR205C, strain PFK2 (second series), active compounds read low
[48] = locus YMR277W, strain FCP1, active compounds read low
[49] = locus YNL006W, strain LST8, active compounds read low
[50] = locus YNL020C, strain ARK1, active compounds read low
[51] = locus YNL161W, strain CBK1, active compounds read low
[52] = locus YNL183C, strain NPR1, active compounds read low
[53] = locus YNL207W, strain RIO2, active compounds read low
[54] = locus YNL222W, strain SSU72, active compounds read low
[55] = locus YNL307C, strain MCK1 (second series), active compounds read low
[56] = locus YOL078W, strain AVO1, active compounds read low
[57] = locus YOL136C, strain PFK27, active compounds read low
[58] = locus YOR061W, strain CKA2, active compounds read low
[59] = locus YOR119C, strain RIO1, active compounds read low
[60] = locus YOR231W, strain MKK1, active compounds read low
[61] = locus YOR329C, strain SCD5, active compounds read low
[62] = locus YPL031C, strain PHO85, active compounds read low
[63] = locus YPL153C, strain RAD53, active compounds read low
[64] = locus YPL204W, strain HRR25, active compounds read low
[65] = locus YPL209C, strain IPL1, active compounds read low
[66] = locus YPL256C, strain CLN2, active compounds read low
[67] = locus YPR025C, strain CCL1, active compounds read low
[68] = locus YPR106W, strain ISR1, active compounds read low
[69] = locus YPR111W, strain DBF20, active compounds read low
[70] = strain NNK1, active compounds read low
[71] = strain TSCII, active compounds read low

Measured: normalized growth

O=C1c2ccccc2O[C@@H](c2ccccc2)[C@@H]1NCc1ccccc1
inactive: [1] 0.915 | [2] 0.916 | [3] 0.922 | [4] 0.921 | [5] 0.922 | [6] 0.915 | [7] 0.919 | [9] 0.929 | [11] 0.867 | [12] 0.914 | [13] 0.879 | [15] 0.853 | [16] 0.836 | [17] 0.836 | [18] 0.894 | [19] 0.909 | [20] 0.916 | [21] 0.894 | [23] 0.85 | [24] 0.856 | [25] 0.844 | [27] 0.839 | [28] 0.906 | [29] 0.905 | [30] 0.915 | [31] 0.751 | [32] 0.874 | [33] 0.835 | [34] 0.906 | [35] 0.76 | [36] 0.864 | [37] 0.897 | [38] 0.89 | [39] 0.899 | [40] 0.905 | [41] 0.918 | [43] 0.89 | [44] 0.834 | [45] 0.85 | [46] 0.899 | [47] 0.863 | [48] 0.904 | [49] 0.915 | [50] 0.88 | [51] 0.903 | [52] 0.92 | [53] 0.89 | [54] 0.923 | [55] 0.895 | [56] 0.903 | [57] 0.863 | [58] 0.849 | [59] 0.89 | [60] 0.887 | [61] 0.911 | [62] 0.841 | [63] 0.846 | [64] 0.825 | [65] 0.918 | [67] 0.922 | [68] 0.909 | [69] 0.911 | [70] 0.891 | [71] 0.885
active: [8] 0.905 | [10] 0.893 | [14] 0.896 | [22] 0.891 | [26] 0.677 | [42] 0.739 | [66] 0.846

O=C1c2ccccc2O[C@@H](c2ccccc2)[C@@H]1NC1CCCCC1
active: [8] 0.898 | [10] 0.887 | [12] 0.907 | [13] 0.872 | [18] 0.884 | [22] 0.888 | [26] 0.697 | [34] 0.898 | [42] 0.747 | [49] 0.906
inactive: [1] 0.904 | [2] 0.909 | [3] 0.914 | [4] 0.916 | [5] 0.927 | [6] 0.914 | [7] 0.913 | [9] 0.924 | [11] 0.883 | [14] 0.898 | [15] 0.87 | [16] 0.843 | [17] 0.841 | [19] 0.91 | [20] 0.915 | [21] 0.889 | [23] 0.866 | [24] 0.885 | [25] 0.871 | [27] 0.852 | [28] 0.933 | [29] 0.898 | [30] 0.909 | [31] 0.792 | [32] 0.872 | [33] 0.849 | [35] 0.771 | [36] 0.888 | [37] 0.901 | [38] 0.903 | [39] 0.906 | [40] 0.902 | [41] 0.922 | [43] 0.897 | [44] 0.849 | [45] 0.871 | [46] 0.901 | [47] 0.878 | [48] 0.905 | [50] 0.901 | [51] 0.9 | [52] 0.941 | [53] 0.898 | [54] 0.919 | [55] 0.904 | [56] 0.9 | [57] 0.887 | [58] 0.867 | [59] 0.945 | [60] 0.874 | [61] 0.909 | [62] 0.867 | [63] 0.864 | [64] 0.843 | [65] 0.917 | [66] 0.858 | [67] 0.914 | [68] 0.91 | [69] 0.92 | [70] 0.905 | [71] 0.881

Nc1ccc(N2C(=O)c3ccccc3C2=O)c(Cl)c1
inactive: locus YAL040C, strain CLN3, active compounds read low 1.06 | locus YCL061C, strain MRC1 (second series), active compounds read low 1.01 | locus YER002W, strain NOP16, active compounds read low 0.974 | locus YGR078C, strain PAC10, active compounds read low 0.98 | locus YJR075W, strain HOC1, active compounds read low 1 | locus YNL153C, strain GIM3, active compounds read low 0.995 | locus YNL175C, strain NOP13, active compounds read low 0.958 | locus YNL197C, strain WHI3, active compounds read low 0.935 | locus YNL224C, strain SQS1, active compounds read low 0.94 | locus YNL322C, strain KRE1, active compounds read low 0.986 | locus YOR083W, strain WHI5 (second series), active compounds read low 1.02
